Inconclusive results are not listed. Activity calls are given as the source filed them. Calls come from the whole dose curve; as a rule, active = well fitted curve in the direction sought with a large enough effect in the signal ratio, with a control signal flat (not every such curve was filed as active); inconclusive = small, poorly fitted or top-dose-only effect, or a change in a side signal; inactive = no such curve, though single readings can be large or run the other way; the % refers to the signal ratio.
Assay: qHTS Assay for Identification of Small Molecule Inducers of Hypoxia Response (AID 2120); for activation: 0% is about no effect
Details: hypoxia response reporter cells, beta-lactamase ratio readout; series mostly up to 104 µM; activation: at the top concentration
Source text: NIH Chemical Genomics Center [NCGC]
NIH Molecular Libraries Screening Centers Network [MLSCN]
National Institutes of Environmental Health Sciences [NIEHS]
National Toxicology Program [NTP]
Hypoxia-inducible factor-1 (HIF-1) is the major hypoxia-regulated transcription factor that controls cellular responses to low oxygen concentration. HIF-1 is composed of two subunits: hypoxia responsive HIF-1a and constitutively expressed HIF-1b, which is also known as aryl hydrocarbon receptor nuclear translocator. During hypoxic conditions, HIF-1a heterodimerizes with HIF-1b and translocates into the nucleus where the HIF-1 complex binds to the hypoxia-response element (HRE) and activates expression of target genes such as VEGF (vascular endothelial growth factor). The HIF-1 pathway is essential to normal growth and development, and is involved in the pathophysiology of cancer, inflammation, and ischemia.
Using a beta-lactamase reporter-gene under control of the hypoxia response element, a cell-based assay [CellSensor(TM) HRE-bla ME-180 developed by Invitrogen Corp.] was used to measure hypoxia-induced signaling. Library compounds were measured for their ability to induce the reporter gene activity. Compounds were screened in a titration series in 1536-well format. The inducers were identified based on the AC50 values derived from the screening data.
NCGC Assay Protocol Summary
2500 cells/5uL in Opti-MEM medium containing 0.5% dialyzed FBS, 0.1 mM NEAA, 1 mM sodium pyruvate and 10 mM HEPES was dispensed into 1536-well plates and cells were cultured at 37 degrees Celsius for 4-5 hours and then 23 nL of compounds or DMSO were delivered to each well using a pin tool. The plates were incubated at 37 degrees Celsius for 17 hours. 1 uL of CCF4-dye mixture was added to each well. After incubated at room temperature for 2.5 hours the plates were measured on an EnVision plate reader at Excitation 405nm, Emission1=460nm and Emission 2=530nm. The %Activity was determined from the ratio of 460nm/530nm.
Potency is the fitted concentration of half-maximal effect.

SMILES | activation | Potency
Nc1ccc2ccccc2c1 | 1.81% (inactive) | –
CCNCC | 0.604% (inactive) | –
Oc1ccc(Cl)c(Cl)c1Cl | 1.21% (inactive) | –
CC(=O)CCC(C)=O | -0.331% (inactive) | –
BrCC(Br)C1CCC(Br)C(Br)C1 (stereo not given) | -0.0975% (inactive) | –
CSSC | 1.51% (inactive) | –
CC(C)C#N | -0.555% (inactive) | –
BrCCc1ccccc1 | 0.265% (inactive) | –
Cc1cccc(C)c1N | -0.389% (inactive) | –
S=C1NCCN1 | 0.0403% (inactive) | –
N#C/C(N)=C(/N)C#N | 0.307% (inactive) | –
O=C(O)C(Cl)Br (stereo not given) | 0.504% (inactive) | –
Cc1cc(-c2cc(C)c(N)c(C)c2)cc(C)c1N | 0.262% (inactive) | –
C=CC(=O)OC | 0.653% (inactive) | –
BrC(Br)Br | -0.389% (inactive) | –
CCN(CC)N=O | 0.311% (inactive) | –
CCN(CC)CCO | -0.906% (inactive) | –
C=CC#N | 0.662% (inactive) | –
Oc1cccc(Cl)c1 | 0.906% (inactive) | –
CCSC(=O)N1CCCCCC1 | -0.0601% (inactive) | –

SMILES | activation | Potency
CN(C)C(=O)Cl | 1.56% (inactive) | –
Cc1ccc(OP(=O)(Oc2ccc(C)cc2)Oc2ccc(C)cc2)cc1 | 0.92% (inactive) | –
C=CCOCC1CO1 (stereo not given) | 0.302% (inactive) | –
BrCC(Br)(Br)Br | 5.1% (inactive) | –
CCC#N | -0.181% (inactive) | –
OC[P+](CO)(CO)CO | 0.221% (inactive) | –
COC(=O)c1ccccc1N | 0.099% (inactive) | –
CCCCOCC1CO1 (stereo not given) | 0.302% (inactive) | –
COc1c(C(C)(C)C)cc([N+](=O)[O-])c(C)c1[N+](=O)[O-] | 0.609% (inactive) | –
c1ccc2c(c1)ccc1cc3c(ccc4ccccc43)cc12 | – | 44.7 µM (active)
CCOP(=O)(OCC)OCC | -0.604% (inactive) | –
CCCBr | 1.13% (inactive) | –
CC(C)OS(C)(=O)=O | 0.507% (inactive) | –
CCOC(=O)CBr | 0.383% (inactive) | –
Cc1ccc(N)cc1N | 1.2% (inactive) | –
CC12CC1(C)C(=O)N(c1cc(Cl)cc(Cl)c1)C2=O (stereo not given) | 1.82% (inactive) | –
O=[N+]([O-])c1ccc(O)c([N+](=O)[O-])c1 | 2.34% (inactive) | –
O=C(Cl)OCc1ccccc1 | -0.0975% (inactive) | –
O=c1ccc(=O)[nH][nH]1 | 0.297% (inactive) | –
CCOC(=O)C1OC1(C)c1ccccc1 (stereo not given) | 0.809% (inactive) | –

— PubChem BioAssay (NCATS)
